Where “and” joins values, the source holds several entries; their conditions need not be identical. Identical values can stand only once. Records with an inconclusive call do not appear. Calls of active or inactive are those of the source. Calls follow the shape of the dose curve; as a rule, active = well fitted inhibition curve with a large enough effect; inconclusive = small, poorly fitted or top-dose-only effect; inactive = flat fitted curve, though single readings scatter.
System: W2
Experiment: qHTS profiling for inhibitors of Plasmodium falciparum proliferation (AID 504749)
Conditions: P. falciparum in erythrocytes, SYBR Green DNA, 72 h; series mostly up to 28.7 µM
Method in brief: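 Three-day growth assay of blood-stage parasites in erythrocytes (0.3% parasitemia, 2.5% hematocrit) at 37 C, 5% CO2, quantified by SYBR Green DNA staining after overnight detergent lysis.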
Also: nearly all actives have a fitted effect of over 60% in size.
Potency is read from the fitted curve at half-maximal effect.

SMILES	Potency
CCC1(c2ccccc2)C(=O)NCNC1=O	inactive
O=C(Nc1ccc([N+](=O)[O-])cc1Cl)c1cc(Cl)ccc1O	0.953 µM (active)
NC12CC3CC(CC(C3)C1)C2	inactive
CCCCc1oc2ccccc2c1C(=O)c1cc(I)c(OCCN(CC)CC)c(I)c1	4.26 µM (active)
OCCN1CCN(CCCN2c3ccccc3Sc3ccc(C(F)(F)F)cc32)CC1	1.51 µM (active)
Cc1cc(C(C)(C)C)cc(C)c1CC1=NCCN1	4.05 µM (active)
Clc1ccc2c(c1)C(N1CCNCC1)=Nc1ccccc1O2	5.36 µM (active)
CN(C)CCCN1c2ccccc2CCc2ccc(Cl)cc21	1.9 µM (active)
CC(COc1ccccc1)N(CCCl)Cc1ccccc1 (stereo not given)	6.01 µM (active)
Cn1c(=O)c2[nH]cnc2n(C)c1=O	inactive
CN(C)CCOC(c1ccccc1)c1ccccc1	0.953 µM (active)
Cc1cn([C@H]2C[C@H](N=[N+]=[N-])[C@@H](CO)O2)c(=O)[nH]c1=O	inactive
CC#C[C@]1(O)CC[C@H]2[C@@H]3CCC4=CC(=O)CCC4=C3[C@@H](c3ccc(N(C)C)cc3)C[C@@]21C	6.75 µM (active)
COc1ccccc1OCCNCC(O)COc1cccc2[nH]c3ccccc3c12 (stereo not given)	4.78 µM (active)
CCOC(=O)Nc1ccc(NCc2ccc(F)cc2)nc1N	3.79 µM (active)
CN(C)CCC=C1c2ccccc2C=Cc2ccccc21	1.2 µM (active)
CCOC(=O)c1ncn2c1CN(C)C(=O)c1cc(F)ccc1-2	inactive
CC(C)NCC(O)COc1ccc(CCOCC2CC2)cc1 (stereo not given)	15.1 µM (active)
CNCCCC12CCC(c3ccccc31)c1ccccc12	6.01 µM (active)
O=C1c2c(O)ccc(O)c2C(=O)c2c(NCCNCCO)ccc(NCCNCCO)c21	1.81 µM (active)
CC1(CN2CCC(n3c(=O)[nH]c4ccccc43)CC2)OCc2ccccc2-n2cccc21 (stereo not given)	7.57 µM (active)
O=C(c1ccc(OCCN2CCCCC2)cc1)c1c(-c2ccc(O)cc2)sc2cc(O)ccc12	3.01 µM (active)
COc1ccccc1OCC(O)CN1CCN(CC(=O)Nc2c(C)cccc2C)CC1 (stereo not given)	inactive

System: CRL-7250
Experiment: Cytotoxic Profiling of Annotated Libraries Using Quantitative High-Throughput Screening (AID 1296008); as to max response: % is scaled to controls: 0 for no effect and ±100 for the full control effect
Conditions: Five cell lines viability, CellTiter-Glo ATP luminescence, 48-72 h; max response: stronger effect = lower value
Method in brief: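 Cytotoxicity was measured as CellTiter-Glo ATP luminescence, read after 10 min at room temperature. Compound treatment of the cells lasted 48 or 72 hr at 37 degrees Celsius in a qHTS format.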

SMILES	max response	outcome	Potency
COc1ccc(CCN(C)CCCC(C#N)(c2ccc(OC)c(OC)c2)C(C)C)cc1OC (stereo not given)	-3.47% (inactive) and -1.73% (inactive)	–	–
Nc1c2c(nc3ccccc13)CCCC2	–	inactive	–
NC12CC3CC(CC(C3)C1)C2	–	inactive	–
CCCCc1oc2ccccc2c1C(=O)c1cc(I)c(OCCN(CC)CC)c(I)c1	-7.04% (inactive) and -18.2% (inactive)	–	–
OCCN1CCN(CCCN2c3ccccc3Sc3ccc(C(F)(F)F)cc32)CC1	1.65% (inactive)	–	–
Cc1cc(C(C)(C)C)cc(C)c1CC1=NCCN1	-1.37% (inactive) and -2.32% (inactive)	–	–
CC(CCc1ccc(O)cc1)NCCc1ccc(O)c(O)c1 (stereo not given)	–	–	23.7 µM (active)
Clc1ccc2c(c1)C(N1CCNCC1)=Nc1ccccc1O2	-6.06% (inactive) and -6.64% (inactive) and -8.49% (inactive)	–	–
CN(C)CCCN1c2ccccc2CCc2ccc(Cl)cc21	-24.3% (inactive)	–	–
Clc1ccc(C(c2ccccc2Cl)C(Cl)Cl)cc1 (stereo not given)	-3.27% (inactive)	–	–
CN(C)CCOC(c1ccccc1)c1ccccc1	-3.47% (inactive) and -12.2% (inactive)	–	–
CC#C[C@]1(O)CC[C@H]2[C@@H]3CCC4=CC(=O)CCC4=C3[C@@H](c3ccc(N(C)C)cc3)C[C@@]21C	-15.2% (inactive)	–	–
COc1ccccc1OCCNCC(O)COc1cccc2[nH]c3ccccc3c12 (stereo not given)	3.53% (inactive) and -0.382% (inactive)	–	–
CCOC(=O)Nc1ccc(NCc2ccc(F)cc2)nc1N	-7.5% (inactive) and -7.01% (inactive)	–	–
CN(C)CCC=C1c2ccccc2C=Cc2ccccc21	-6.55% (inactive)	–	–
CC(C)NCC(O)COc1ccc(CCOCC2CC2)cc1 (stereo not given)	-5.76% (inactive)	–	–
CN1CCC(=C2c3ccccc3C=Cc3ccccc32)CC1	–	inactive	–
O=C1c2c(O)ccc(O)c2C(=O)c2c(NCCNCCO)ccc(NCCNCCO)c21	–	–	4.18 µM (active) and 1.68 µM (active)
CC1(CN2CCC(n3c(=O)[nH]c4ccccc43)CC2)OCc2ccccc2-n2cccc21 (stereo not given)	-0.873% (inactive) and 0.74% (inactive)	–	–
COc1ccccc1N1CCN(CC(O)COc2cccc3ccccc23)CC1 (stereo not given)	4.67% (inactive)	–	–
CN(Cc1cnc2nc(N)nc(N)c2n1)c1ccc(C(=O)N[C@@H](CCC(=O)O)C(=O)O)cc1	–	–	0.119 µM (active)
O=C(c1ccc(OCCN2CCCCC2)cc1)c1c(-c2ccc(O)cc2)sc2cc(O)ccc12	–	inactive	–

— PubChem BioAssay (NCATS)
